# Reference: the supplement of paper PMC8728848
# This excerpt belongs to a sample that is enriched for the strongest signals.
# B1: RBMC1 (Vibrio cholerae) (protein)
# chain: QQSQRVVTADNLMYLRSGFAIDAIGTTVNNLVGGPVQGTNGGVLRAPIALDQLQSVEVTSGLYNWGGYHIVAIKFTMKDGSSVLLGSTHYASNKKVETYTVPQGKRIKQINVWTGGWLVEGFQFVY
# Legend:
# Experiment in all cases: glycan array binding signal (z-score within array); higher = stronger binding
# Details in all cases: glycan notation: IUPAC condensed, linker removed
# Fuc(a1-2)Gal = target: Fuc(a1-2)Gal
# Procedure, shortened: (§1)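 The Consortium for Functional Glycomics database supplied 3228 glycan arrays, of which those lacking an available protein sequence were dropped. The binding signal, a within-array Z-score, was averaged across arrays of the same protein sequence and across linkers. Negative scores can be read as non-binding.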
# [1] = target: Fuc(a1-2)Gal(b1-3)GlcNAc(b1-2)Man(a1-3)[Fuc(a1-2)Gal(b1-3)GlcNAc(b1-2)Man(a1-6)]Man(b1-4)GlcNAc(b1-4)GlcNAc
# Procedure, shortened: as §1
# [2] = target: Fuc(a1-2)Gal(b1-3)GlcNAc(b1-3)[Neu5Ac(a2-6)Gal(b1-4)GlcNAc(b1-6)]Gal(b1-4)Glc
# Procedure, shortened: as §1
# Fuc(a1-2)Gal(b1-4)Glc6S = target: Fuc(a1-2)Gal(b1-4)Glc6S
# Procedure, shortened: as §1
# Fuc(a1-2)Gal(b1-4)GlcNAc = target: Fuc(a1-2)Gal(b1-4)GlcNAc
# Procedure, shortened: as §1
# Fuc(a1-2)[Gal(a1-3)]Gal = target: Fuc(a1-2)[Gal(a1-3)]Gal
# Procedure, shortened: as §1
# [3] = target: Fuc(a1-2)[Gal(a1-3)]Gal(b1-3)GlcNAc(b1-2)Man(a1-3)[Fuc(a1-2)[Gal(a1-3)]Gal(b1-3)GlcNAc(b1-2)Man(a1-6)]Man(b1-4)GlcNAc(b1-4)[Fuc(a1-6)]GlcNAc
# Procedure, shortened: as §1
# [4] = target: Fuc(a1-2)[Gal(a1-3)]Gal(b1-4)GlcNAc
# Procedure, shortened: as §1
# [5] = target: Fuc(a1-2)[GalNAc(a1-3)]Gal(b1-4)GlcNAc(b1-2)Man(a1-3)[Fuc(a1-2)[GalNAc(a1-3)]Gal(b1-4)GlcNAc(b1-2)Man(a1-6)]Man(b1-4)GlcNAc(b1-4)GlcNAc
# Procedure, shortened: as §1
# [6] = target: Fuc(a1-2)[GalNAc(b1-3)]Gal
# Procedure, shortened: as §1
# [7] = target: Fuc(a1-3)[Gal(b1-4)]Glc6S
# Procedure, shortened: as §1
# [8] = target: Fuc(a1-3)[Gal(b1-4)]GlcNAc(b1-3)Gal(b1-3)[Fuc(a1-4)]GlcNAc
# Procedure, shortened: as §1
# Fuc(a1-4)GlcNAc = target: Fuc(a1-4)GlcNAc
# Procedure, shortened: as §1
# [9] = target: Gal(a1-3)Gal(b1-4)GlcNAc(b1-2)Man(a1-3)[Gal(a1-3)Gal(b1-4)GlcNAc(b1-2)Man(a1-6)]Man(b1-4)GlcNAc(b1-4)GlcNAc
# Procedure, shortened: as §1
# Gal(a1-3)GalNAc = target: Gal(a1-3)GalNAc
# Procedure, shortened: as §1
# [10] = target: Gal(a1-4)Gal(b1-3)GlcNAc(b1-2)Man(a1-3)[Gal(a1-4)Gal(b1-3)GlcNAc(b1-2)Man(a1-6)]Man(b1-4)GlcNAc(b1-4)GlcNAc
# Procedure, shortened: as §1
# Gal(a1-4)Gal(b1-4)GlcNAc = target: Gal(a1-4)Gal(b1-4)GlcNAc
# Procedure, shortened: as §1
# [11] = target: Gal(a1-4)Gal(b1-4)GlcNAc(b1-2)Man(a1-3)[Gal(a1-4)Gal(b1-4)GlcNAc(b1-2)Man(a1-6)]Man(b1-4)GlcNAc(b1-4)GlcNAc
# Procedure, shortened: as §1
# Gal(a1-4)GlcNAc = target: Gal(a1-4)GlcNAc
# Procedure, shortened: as §1
# [12] = target: Gal(b1-3)GlcNAc(b1-2)Man(a1-3)[Gal(b1-3)GlcNAc(b1-2)Man(a1-6)]Man(b1-4)GlcNAc(b1-4)GlcNAc
# Procedure, shortened: as §1
# [13] = target: Gal(b1-3)GlcNAc(b1-2)Man(a1-3)[Gal(b1-3)GlcNAc(b1-2)Man(a1-6)]Man(b1-4)GlcNAc(b1-4)[Fuc(a1-6)]GlcNAc
# Procedure, shortened: as §1
# [14] = target: Gal(b1-3)GlcNAc(b1-2)Man(a1-3)[GlcNAc(b1-4)][Gal(b1-3)GlcNAc(b1-2)Man(a1-6)]Man(b1-4)GlcNAc(b1-4)GlcNAc
# Procedure, shortened: as §1
# [15] = target: Gal(b1-3)GlcNAc(b1-2)[Gal(b1-3)GlcNAc(b1-6)]Man(a1-6)[Gal(b1-3)GlcNAc(b1-2)Man(a1-3)]Man(b1-4)GlcNAc(b1-4)GlcNAc
# Procedure, shortened: as §1
# [16] = target: Gal(b1-3)GlcNAc(b1-3)Gal(b1-3)GlcNAc
# Procedure, shortened: as §1
# [17] = target: Gal(b1-3)[Fuc(a1-4)]GlcNAc(b1-3)Gal(b1-4)[Fuc(a1-3)]GlcNAc
# Procedure, shortened: as §1
# [18] = target: Gal(b1-4)GlcNAc(a1-6)Gal(b1-4)GlcNAc
# Procedure, shortened: as §1
# [19] = target: Gal(b1-4)GlcNAc(b1-2)Man(a1-3)Man(b1-4)GlcNAc(b1-4)GlcNAc
# Procedure, shortened: as §1
# [20] = target: Gal(b1-4)GlcNAc(b1-2)Man(a1-3)[GlcNAc(b1-2)Man(a1-6)]Man(b1-4)GlcNAc(b1-4)GlcNAc
# Procedure, shortened: as §1
# [21] = target: Gal(b1-4)GlcNAc(b1-3)Gal(b1-4)GlcNAc(b1-2)Man(a1-3)[Gal(b1-4)GlcNAc(b1-3)Gal(b1-4)GlcNAc(b1-2)Man(a1-6)]Man(b1-4)GlcNAc(b1-4)[Fuc(a1-6)]GlcNAc
# Procedure, shortened: as §1
# [22] = target: Gal(b1-4)GlcNAc(b1-3)Gal(b1-4)GlcNAc(b1-3)Gal(b1-4)GlcNAc(b1-3)Gal(b1-4)GlcNAc(b1-2)[Gal(b1-4)GlcNAc(b1-3)Gal(b1-4)GlcNAc(b1-3)Gal(b1-4)GlcNAc(b1-3)Gal(b1-4)GlcNAc(b1-6)]Man(a1-6)[Gal(b1-4)GlcNAc(b1-3)Gal(b1-4)GlcNAc(b1-3)Gal(b1-4)GlcNAc(b1-3)Gal(b1-4)GlcNAc(b1-2)Man(a1-3)]Man(b1-4)GlcNAc(b1-4)[Fuc(a1-6)]GlcNAc
# Procedure, shortened: as §1
# [23] = target: Gal(b1-4)GlcNAc(b1-3)Gal(b1-4)GlcNAc(b1-3)Gal(b1-4)GlcNAc(b1-3)Gal(b1-4)GlcNAc(b1-3)Gal(b1-4)GlcNAc(b1-3)Gal(b1-4)GlcNAc(b1-2)Man(a1-3)[Gal(b1-4)GlcNAc(b1-3)Gal(b1-4)GlcNAc(b1-3)Gal(b1-4)GlcNAc(b1-3)Gal(b1-4)GlcNAc(b1-3)Gal(b1-4)GlcNAc(b1-3)Gal(b1-4)GlcNAc(b1-2)Man(a1-6)]Man(b1-4)GlcNAc(b1-4)GlcNAc
# Procedure, shortened: as §1
# [24] = target: Gal(b1-4)GlcNAc(b1-6)GalNAc
# Procedure, shortened: as §1
# [25] = target: Gal(b1-4)GlcNAc(b1-6)[Gal(b1-3)]GalNAc
# Procedure, shortened: as §1
binder,measurement,setting,value
B1,glycan array binding signal (z-score),Fuc(a1-2)Gal,-0.366
same,glycan array binding signal (z-score),[1],1.37
same,glycan array binding signal (z-score),[2],-0.436
same,glycan array binding signal (z-score),Fuc(a1-2)Gal(b1-4)Glc6S,-0.119
same,glycan array binding signal (z-score),Fuc(a1-2)Gal(b1-4)GlcNAc,-0.362
same,glycan array binding signal (z-score),Fuc(a1-2)[Gal(a1-3)]Gal,-0.15
same,glycan array binding signal (z-score),[3],-0.324
same,glycan array binding signal (z-score),[4],-0.311
same,glycan array binding signal (z-score),[5],0.123
same,glycan array binding signal (z-score),[6],-0.299
same,glycan array binding signal (z-score),[7],-0.164
same,glycan array binding signal (z-score),[8],-0.378
same,glycan array binding signal (z-score),Fuc(a1-4)GlcNAc,-0.041
same,glycan array binding signal (z-score),[9],2.77
same,glycan array binding signal (z-score),Gal(a1-3)GalNAc,-0.237
same,glycan array binding signal (z-score),[10],1.41
same,glycan array binding signal (z-score),Gal(a1-4)Gal(b1-4)GlcNAc,-0.178
same,glycan array binding signal (z-score),[11],3.8
same,glycan array binding signal (z-score),Gal(a1-4)GlcNAc,-0.353
same,glycan array binding signal (z-score),[12],2.48
same,glycan array binding signal (z-score),[13],0.912
same,glycan array binding signal (z-score),[14],-0.049
same,glycan array binding signal (z-score),[15],-0.266
same,glycan array binding signal (z-score),[16],-0.311
same,glycan array binding signal (z-score),[17],-0.3
same,glycan array binding signal (z-score),[18],-0.36
same,glycan array binding signal (z-score),[19],-0.354
same,glycan array binding signal (z-score),[20],1.72
same,glycan array binding signal (z-score),[21],2.64
same,glycan array binding signal (z-score),[22],-0.194
same,glycan array binding signal (z-score),[23],0.712
same,glycan array binding signal (z-score),[24],-0.186
same,glycan array binding signal (z-score),[25],0.163
